Test results published in PubChem BioAssay (NCATS).
Inconclusive results are not listed. The source made the active and inactive calls. The call rests on the fitted dose curve; in most records, active means well fitted curve in the direction sought with a large enough effect; inconclusive means small, poorly fitted or top-dose-only effect, or another doubt; inactive means no such curve, though single readings can be large; an effect the other way counts as inactive or inconclusive.

What was measured:
MKL-1 = assay: qHTS assay to identify novel small-molecules to repurpose for Merkel cell carcinoma treatment (AID 1296009); conditions: MCC and control cell lines, CellTiter-Glo viability, 72 h; series mostly up to 46 µM; further: nearly all actives have a fitted effect of over 60% in size
How it was run: (§1)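 Cell viability measured by CellTiter-Glo following 72 hr compound treatment at 37 degree celsius, with NPC and MIPE libraries tested in 8- and 11-point concentration series.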

MKL-2 = assay: as above; conditions: MCC and control cell lines, CellTiter-Glo viability, 72 h; series mostly up to 46 µM
How it was run: as §1

NIH3T3 = assay: as above; conditions: MCC and control cell lines, CellTiter-Glo viability, 72 h; at 44.8 µM (top of the series)
How it was run: as §1

UISO = assay: as above; conditions: MCC and control cell lines, CellTiter-Glo viability, 72 h; series mostly up to 46 µM
How it was run: as §1

WaGa = assay: as above; conditions: MCC and control cell lines, CellTiter-Glo viability, 72 h; series mostly up to 46 µM
How it was run: as §1

C33A = assay: Primary qHTS to identify gynecologic anti-cancer compounds using libraries of approved drugs and bioactive compounds (AID 1345084); conditions: Gynecologic cancer cell panel viability, ATPlite luminescence, 48 h; series mostly up to 57.5 µM; further: nearly all actives have a fitted effect of over 55% in size
How it was run: (§2)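 Cytotoxicity screen measuring ATP content by luciferase luminescence. Each compound is applied at five concentrations for 48 h at 37 C with 5% CO2.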

CASKI = assay: as above; conditions: Gynecologic cancer cell panel viability, ATPlite luminescence, 48 h; series mostly up to 57.5 µM
How it was run: as §2

Es-2 = assay: as above; conditions: Gynecologic cancer cell panel viability, ATPlite luminescence, 48 h; series mostly up to 57.5 µM
How it was run: as §2

HeLa = assay: as above; conditions: Gynecologic cancer cell panel viability, ATPlite luminescence, 48 h; series mostly up to 57.5 µM
How it was run: as §2

CAOV3 = assay: as above; conditions: Gynecologic cancer cell panel viability, ATPlite luminescence, 48 h; series mostly up to 57.5 µM
How it was run: as §2

Measured: Potency
Potency means the concentration at half of the fitted maximal effect.

NC1CCN(c2nc3c(cc2F)c(=O)c(C(=O)O)cn3-c2ccc(F)cc2F)C1 (centres undefined)
not listed: CAOV3
inactive: all other assays above

CC(=O)N[C@@H](CCC(=O)O)C(=O)O
inactive: all assays above

CCC(C(=O)OCCOCCN(CC)CC)c1ccccc1 (centres undefined)
inactive: all assays above

NC(=O)c1ccccc1O
not listed: NIH3T3
inactive: all other assays above

CCCN(CCc1cccs1)[C@H]1CCc2c(O)cccc2C1
not listed: WaGa
inactive: all other assays above

OC[C@H]1O[C@@H]2O[C@H]3[C@H](O)[C@@H](O)[C@@H](O[C@H]4[C@H](O)[C@@H](O)[C@@H](O[C@H]5[C@H](O)[C@@H](O)[C@@H](O[C@H]6[C@H](O)[C@@H](O)[C@@H](O[C@H]7[C@H](O)[C@@H](O)[C@@H](O[C@H]8[C@H](O)[C@@H](O)[C@@H](O[C@H]1[C@H](O)[C@H]2O)O[C@@H]8CO)O[C@@H]7CO)O[C@@H]6CO)O[C@@H]5CO)O[C@@H]4CO)O[C@@H]3CO
not listed: NIH3T3
inactive: all other assays above

CCCCCN=C(N)N/N=C/c1c[nH]c2ccc(OC)cc12
active: UISO 11.9 µM
inactive: MKL-1 | MKL-2 | WaGa

Nc1ccc(S(=O)(=O)Nc2cnc3ccccc3n2)cc1
inactive: all assays above

C[C@@H](O)[C@H]1C(=O)N2C(C(=O)O)=C([C@H]3CCCO3)S[C@H]12
not listed: CAOV3
inactive: all other assays above

O=C(CN1CCN(Cc2ccc3c(c2)OCO3)CC1)N1c2ccccc2Sc2ccccc21
inactive: all assays above

COc1cc(C)nc(-n2nc(C)cc2OC)n1
not listed: UISO
inactive: all other assays above

CN1CCC(OC(c2ccccc2)c2ccccc2)CC1
inactive: all assays above

O=C(NC1CCN(CCc2c[nH]c3ccccc23)CC1)c1ccccc1
not listed: NIH3T3 | HeLa
inactive: all other assays above

CC(=O)Nc1ccc(OC(=O)c2ccccc2OC(C)=O)cc1
inactive: all assays above

CC(=O)OCC(=O)[C@H]1CC[C@H]2[C@@H]3CCC4=CC(=O)CC[C@]4(C)[C@H]3CC[C@]12C
active: HeLa 11.2 µM
not listed: NIH3T3
inactive: all other assays above

CC(C)NCC(O)c1ccc2ccccc2c1 (centres undefined)
inactive: all assays above

O=C1OC2(c3ccccc31)c1cc(Br)c(O)c(Br)c1Oc1c2cc(Br)c(O)c1Br
not listed: NIH3T3
inactive: all other assays above

O=C1C(=O)c2ccccc2C(O)=C1C1CCC(c2ccc(Cl)cc2)CC1 (centres undefined)
not listed: NIH3T3
inactive: all other assays above

CCCCCCCCCCCCCC(=O)OC(C)C
not listed: NIH3T3
inactive: all other assays above

CC(C)=CCOc1ccc(/C=C/C(=O)c2ccc(OCC=C(C)C)cc2OCC(=O)O)cc1
not listed: UISO
inactive: all other assays above

O=C1C(O)=C(O)C(=O)C(O)=C1O
not listed: NIH3T3 | HeLa
inactive: all other assays above

Oc1ccccc1C=NCc1ccccc1
inactive: all assays above
